Data as given in PubChem BioAssay AID2073 (Sanford-Burnham Center for Chemical Genomics, 2009).
Screen size: about 290,000 compounds; about 570 (0.2%) were called active. Not shown: some 1% with an inconclusive outcome. No stated cut-off is given here; in the data, active means inhibition mostly above about 51% (no sharp cut-off); inconclusive means no clear call, values can overlap the other calls; inactive means mostly below about 53%. Many of the other results were omitted from the sample, so actives are more common in it than they were.

Molecular target: Voltage-dependent N-type calcium channel subunit alpha-1B (Homo sapiens) (UniProt Q00975)
Test: disruptors of CaV2.2 binding to Mint1 – biochemical, HTRF (AID 2073)
Settings: HTRF protein-protein interaction, Mint1-CaV2.2, at 20 µM, stronger effect = higher value
[1] = measured here: average of repeat tests

Chain of Voltage-dependent N-type calcium channel subunit alpha-1B (Homo sapiens) (Q00975 whole entry, looked up): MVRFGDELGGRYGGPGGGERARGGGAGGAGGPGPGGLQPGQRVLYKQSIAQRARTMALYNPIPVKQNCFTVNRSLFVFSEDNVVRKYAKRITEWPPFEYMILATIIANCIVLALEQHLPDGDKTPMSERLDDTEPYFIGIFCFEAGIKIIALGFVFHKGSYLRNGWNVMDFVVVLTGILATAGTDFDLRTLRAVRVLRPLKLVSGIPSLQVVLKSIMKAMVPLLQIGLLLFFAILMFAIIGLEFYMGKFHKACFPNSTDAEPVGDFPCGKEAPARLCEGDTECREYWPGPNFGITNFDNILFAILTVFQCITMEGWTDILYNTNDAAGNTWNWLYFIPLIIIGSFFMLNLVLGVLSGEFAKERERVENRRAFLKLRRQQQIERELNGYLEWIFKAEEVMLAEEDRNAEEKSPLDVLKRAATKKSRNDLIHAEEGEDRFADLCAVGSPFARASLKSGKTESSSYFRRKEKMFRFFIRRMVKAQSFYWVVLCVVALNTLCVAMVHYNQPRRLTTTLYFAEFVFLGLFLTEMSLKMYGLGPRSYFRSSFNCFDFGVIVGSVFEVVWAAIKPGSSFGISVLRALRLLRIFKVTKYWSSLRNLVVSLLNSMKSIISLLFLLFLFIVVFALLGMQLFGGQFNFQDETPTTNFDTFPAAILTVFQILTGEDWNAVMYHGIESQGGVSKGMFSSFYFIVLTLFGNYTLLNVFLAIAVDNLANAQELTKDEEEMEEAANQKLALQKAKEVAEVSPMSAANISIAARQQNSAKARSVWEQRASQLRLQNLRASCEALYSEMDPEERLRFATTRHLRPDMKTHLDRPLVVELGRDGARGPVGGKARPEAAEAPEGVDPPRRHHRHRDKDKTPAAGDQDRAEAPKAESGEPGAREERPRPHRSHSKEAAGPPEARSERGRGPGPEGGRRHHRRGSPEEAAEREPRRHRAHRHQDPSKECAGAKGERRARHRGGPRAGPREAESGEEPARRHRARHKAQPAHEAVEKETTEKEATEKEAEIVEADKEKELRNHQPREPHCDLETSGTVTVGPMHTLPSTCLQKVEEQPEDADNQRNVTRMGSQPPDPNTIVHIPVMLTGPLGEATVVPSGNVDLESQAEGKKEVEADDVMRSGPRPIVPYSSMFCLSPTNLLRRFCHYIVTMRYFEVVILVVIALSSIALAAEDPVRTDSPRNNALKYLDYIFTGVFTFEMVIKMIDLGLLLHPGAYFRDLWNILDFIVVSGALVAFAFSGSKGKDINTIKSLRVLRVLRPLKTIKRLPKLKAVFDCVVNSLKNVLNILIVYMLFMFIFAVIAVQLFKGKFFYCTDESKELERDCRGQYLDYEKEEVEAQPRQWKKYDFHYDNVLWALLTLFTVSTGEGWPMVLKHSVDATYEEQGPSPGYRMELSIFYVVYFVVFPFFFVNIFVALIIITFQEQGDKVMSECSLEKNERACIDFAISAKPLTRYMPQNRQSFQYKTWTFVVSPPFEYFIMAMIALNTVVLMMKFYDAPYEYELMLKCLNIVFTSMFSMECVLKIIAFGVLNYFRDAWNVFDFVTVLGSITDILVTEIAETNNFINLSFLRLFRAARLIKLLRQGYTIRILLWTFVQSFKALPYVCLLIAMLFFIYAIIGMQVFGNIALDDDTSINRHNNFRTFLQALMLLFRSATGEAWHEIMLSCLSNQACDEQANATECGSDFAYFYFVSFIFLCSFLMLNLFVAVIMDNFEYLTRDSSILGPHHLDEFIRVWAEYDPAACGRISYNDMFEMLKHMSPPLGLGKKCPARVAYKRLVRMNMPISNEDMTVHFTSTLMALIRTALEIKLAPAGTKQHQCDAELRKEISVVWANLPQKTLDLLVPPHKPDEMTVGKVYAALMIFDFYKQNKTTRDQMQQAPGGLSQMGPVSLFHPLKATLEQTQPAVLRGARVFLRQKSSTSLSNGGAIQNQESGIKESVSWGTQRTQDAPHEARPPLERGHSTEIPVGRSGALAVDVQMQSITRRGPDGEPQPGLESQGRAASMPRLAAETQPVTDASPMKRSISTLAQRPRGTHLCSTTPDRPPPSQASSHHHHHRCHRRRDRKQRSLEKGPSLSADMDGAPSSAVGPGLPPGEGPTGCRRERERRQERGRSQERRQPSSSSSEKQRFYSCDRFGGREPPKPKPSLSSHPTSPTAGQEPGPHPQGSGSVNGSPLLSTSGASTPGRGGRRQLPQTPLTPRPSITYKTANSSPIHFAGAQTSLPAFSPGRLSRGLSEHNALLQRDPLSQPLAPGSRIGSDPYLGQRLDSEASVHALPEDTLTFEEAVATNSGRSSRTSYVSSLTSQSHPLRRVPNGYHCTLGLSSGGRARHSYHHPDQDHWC

| SMILES | inhibition | inhibition [1] [%] |
| --- | --- | --- |
| Cc1c(CCC(=O)O)c(=O)oc2cc(OCc3cccc(F)c3)ccc12 | 16.2% (inactive) |  |
| COc1ccc(NC(=O)C2=C(C)NC(=O)NC2c2ccccc2[N+](=O)[O-])cc1 (stereo not given) | -2.6% (inactive) |  |
| O=C(NN1C(=O)C2CC=C(Cl)CC2C1=O)c1ccncc1 (stereo not given) | 61.5% (active) |  |
| O=C1N/C(=C/c2ccc(N3CCOCC3)o2)C(=O)N1c1ccccc1 | 44.8% (inactive) |  |
| CN(Cc1c(C(=O)N2CCCCCCC2)nc2ccc(Cl)cn12)C1CCOC1 (stereo not given) | -10% (inactive) |  |
| O=C(CSc1nnc(-c2ccccc2O)o1)Oc1ccc(Br)cc1 | 3% (inactive) |  |
| NC(=S)n1[nH]c(-c2ccc([N+](=O)[O-])cc2)c(N=Nc2ccc(O)cc2)c1=O | -5.9% (inactive) |  |
| CNC(=S)NNC(=O)Cc1ccc(OC)c(OC)c1 | -18.7% (inactive) |  |
| Cc1nn(CC(=O)N2CCC(N3CCCCC3)CC2)c(=O)c2c1sc1ccccc12 | 16.1% (inactive) |  |
| CCOC(=O)C(O)(CC(=O)c1ccc(OC)cc1)C(F)(F)F (stereo not given) | -6.5% (inactive) |  |
| O=C1/C(=C/c2ccco2)Cc2ccccc21 | 11.1% (inactive) |  |
| CCCOc1ccc(-c2cc(C(F)(F)F)c(C#N)c(SCC(=O)O)n2)cc1 | 35.3% (inactive) |  |
| OCCN1CCN(c2ncnc3c2sc2nc(N4CCOCC4)c4c(c23)CCC4)CC1 | 3.4% (inactive) |  |
| O=C(Nc1ccc2oc(-c3ccccc3F)nc2c1)c1ncn[nH]1 | 2.6% (inactive) |  |
| Cc1ccc(N=c2sc(C)c(C)n2C)cc1 | -35.3% (inactive) |  |
| CC1=NN(C(N)=S)C(=O)C1N=Nc1c(Cl)cc([N+](=O)[O-])cc1Cl (stereo not given) | -6.1% (inactive) |  |
| O=C(Nc1cccc(S(=O)(=O)NC2=NCCCCC2)c1)c1cc(-c2ccco2)nc2ccccc12 | 40.5% (inactive) |  |
| CN1CCN(c2c(F)cc3c(=O)c(C(=O)O)cn4c3c2SCC4)CC1 | 53.3% (active) |  |
| Oc1ccc(N=C/C=C/c2cccc(Br)c2)cc1-c1nc2ccccc2s1 | 66.6% (inactive) | 5 |
| N/C(Cc1cccc2ccccc12)=N\OC(=O)c1ccc(Br)o1 | 56.5% (active) |  |
| CC(=O)c1sc2nc(CSc3nnnn3-c3ccccc3)[nH]c(=O)c2c1C | 80.6% (active) |  |

| SMILES | inhibition | inhibition [1] [%] |
| --- | --- | --- |
| c1ccc2c(c1)CCN(CCCNc1nc3ccccc3n3cnnc13)C2 | 50.8% (active) |  |
| Cc1ccc(C(=O)O)cc1-c1ccc(/C=C2\SC(=O)N(CC(=O)Nc3ccccc3)C2=O)o1 | 24% (inactive) |  |
| COc1ccc2c(C(=O)CN3CCSCC3)c[nH]c2c1 | 25.2% (inactive) |  |
| CS(=O)(=O)Nc1cccc2[nH]ncc12 | 6.1% (inactive) |  |
| Cc1cc(=O)[nH]c(Nc2cccc(C(F)(F)F)c2)n1 | -2.3% (inactive) |  |
| COc1ccccc1NC(=O)C1=C(C)NC(=O)NC1c1ccccc1[N+](=O)[O-] (stereo not given) | 55.2% (active) |  |
| COc1ccc(N2C(=O)N(Cc3cccc(F)c3)c3ccccc3S2(=O)=O)cc1 | 55.6% (active) |  |
| CC1(C)Cc2nc3sc(C(=O)O)c(N)c3cc2CS1 | 54.6% (active) |  |
| COc1ccc(CCN(C)C(=O)CN2C(=O)c3ccccc3S2(=O)=O)cc1OC | -0.2% (inactive) |  |
| Cc1ccc2c(Cl)c(C(=O)NCC(c3ccco3)N3CCCC3)sc2c1 (stereo not given) | 3% (inactive) |  |
| Cc1ccc(NC(=O)c2cc(N3C(=O)C=CC3=O)ccc2Cl)cc1C | 59.1% (active) |  |
| COc1ccccc1NC(=O)Cc1cccs1 | -5.5% (inactive) |  |
| Cc1ccc(-n2nnnc2SCC(=O)Nc2sccc2C#N)cc1 | 0% (inactive) |  |
| O=C(O)C(Cc1c[nH]c2ccccc12)NS(=O)(=O)c1ccc(Br)cc1 (stereo not given) | -0.4% (inactive) |  |
| CC(C)CC(=O)N1CC(C)N(C(=O)CC(C)C)CC1C (stereo not given) | 4.2% (inactive) |  |
| CN1CCN(c2c(F)cc3c(=O)c(C(=O)O)cn(CCF)c3c2F)CC1 | 29.5% (inactive) |  |
| Cc1ccc(C(=O)c2ccccc2C(=O)OCC(=O)NC(C)(C)C)cc1 | -3.7% (inactive) |  |
| c1cnc(-c2noc(CN3CCN(C4C5CC6CC(C5)CC4C6)CC3)n2)cn1 (stereo not given) | -1.9% (inactive) |  |
| CCc1nnc(N/N=C/c2c(C)[nH]c3ccccc23)n1N | 55.5% (active) |  |
| Cc1ccc(-n2ncc3c2CCCC3NC(=O)CCn2ccnc2C)cc1C (stereo not given) | -3.7% (inactive) |  |
| Cc1cc2cc(C(c3nnnn3CC3CCCO3)N3CCCc4ccccc43)c(=O)[nH]c2cc1C (stereo not given) | 70% (active) |  |

| SMILES | inhibition | inhibition [1] [%] |
| --- | --- | --- |
| CCOC(=O)c1ccc(-n2cncn2)nc1 | -2.2% (inactive) |  |
| O=C(/C=C/c1ccc(Cl)cc1)N(Cc1ccccc1)c1ccccn1 | 22.8% (inactive) |  |
| Fc1cccc(Cl)c1CNn1cn[nH]c1=S | -3% (inactive) |  |
| N#C/C(C(N)=O)=c1/ccc2c(c1)N1C3=C(CCCC3)CC3CCCCC31N=2 (stereo not given) | -26.9% (inactive) |  |
| N=C1S/C(=C\c2ccc(-c3cccc(Cl)c3)o2)C(=O)N1c1nccs1 | 35.6% (inactive) |  |
| COCCn1c(SCC(=O)Nc2ccc(F)cc2)nc2ccccc2c1=O | 6.9% (inactive) |  |
| COc1ccc2nc3cccc(OC)c3nc2c1 | 61.8% (active) |  |
| CCOC(=O)C1C(=O)NC(SC)=C(C#N)C1c1ccccc1F (stereo not given) | -5.1% (inactive) |  |
| O=C(CSc1nnc(SCc2ccccc2)s1)N/N=C/C=C\c1ccco1 | 79.7% (inactive) | 18.4 |
| CC(=O)c1ccc2noc(-c3cccc(F)c3)c2c1 | -6.7% (inactive) |  |
| Cc1ccc(S(=O)(=O)c2cnc3cc(C)nn3c2N)cc1 | 9.4% (inactive) |  |
| COc1ccc(/C=C2\SC(=N)N(c3nccs3)C2=O)cc1OC | 20.5% (inactive) |  |
| N#Cc1c(-c2cccc(Br)c2)cc(-c2ccco2)[nH]c1=O | 53.9% (active) |  |
| CCCCOc1ccc(-c2cc(C(F)(F)F)c(C#N)c(SCC(=O)O)n2)cc1 | 60.7% (active) |  |
| CCCCc1cc(=O)oc2cc(OCC(=O)N3CCC(C(N)=O)CC3)ccc12 | 8.7% (inactive) |  |
| Cc1ccccc1CN(c1ccc(C(=O)NCc2ccccn2)cc1)S(C)(=O)=O | -3.2% (inactive) |  |
| Cc1ccc(C(=O)NCCSc2ccccc2)cc1S(=O)(=O)Nc1ccccc1 | -1.8% (inactive) |  |
| CCOC(=O)C1=C(Cc2ccc(F)cc2)C(=O)c2ccccc2C1=O | 76% (inactive) | 27.8 |
| Oc1c(Br)cc(/C=N/n2c(-c3ccccc3)n[nH]c2=S)c(O)c1Br | -12.3% (inactive) |  |
| O=C1OC(c2ccc(F)cc2)=C/C1=C\c1ccc(O)cc1 | -0.4% (inactive) |  |
